About 83,000 compounds went through this panel and 20% of them were active in at least one assay; those are over-represented in the sample as a whole.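 Plates (96-well) were seeded with cells, treated with compound at one concentration, and incubated for 48 hours before percent growth was determined.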 A number with no mark means an inactive call. Active and inactive are the calls of the source. The calls were made as follows: active = growth percent below 10; inactive = the rest.

Holding throughout (test): NCI-60 one-dose screen, 48 h (100 = growth as untreated, 0 = no growth, -100 = all killed)
Common to all, as to conditions: 10 µM unless noted

Experiment [1] has as its system SR leukemia.
Experiment [2] has as its system RPMI-8226 leukemia.
Experiment [3] deals with OVCAR-8 ovarian.
For experiment [4], the system named is OVCAR-5 ovarian.
For experiment [5], the system named is OVCAR-4 ovarian.
The test system of experiment [6] is SK-OV-3 ovarian.
For experiment [7], the system named is IGROV1 ovarian.
In experiment [8] the test system is HS 578T breast.
Experiment [9] has as its system NCI/ADR-RES ovarian.
Experiment [10] concerns OVCAR-3 ovarian.

For `O=C(O)c1ccc(-c2nn(-c3ccc(C(=O)O)cc3)cc2CNc2ccc(Br)cc2)cc1`, the growth in experiment [1] was 107%; in experiment [2] it was 108%; in [3], 104%; in [4] it was 102%; in experiment [5], 104%; in experiment [6] it was 102%. For the same compound, the growth in experiment [7] was 115%; in [8], 107%; in [9], 112%.

With `COc1cc2ncnc(Nc3ccc4c(cnn4C(=O)Nc4ccccc4)c3)c2cc1OC`, the growth in experiment [1] is 1.84% (active); in [2], 70.5%; in experiment [3], 103%; in experiment [4], 105%; in [5], 88.5%; in experiment [6], 110%. Further, the growth in experiment [7] was 80.7%; in experiment [8], 102%; in experiment [9] it was 100%.

Turning to `BrCCCOc1ccc(Oc2ccc(OCCCBr)cc2)cc1`, the growth in [1] is 93.8%; in [2], 98%; in experiment [3] it was 94.6%; in experiment [4], 122%; in [5] it was 99%; in [6] it was 123%. Also, the growth was 123% in [10], 92.8% in experiment [8] and 110% in experiment [9].

For the compound `O=S(=O)(Cc1cccc2c(CS(=O)(=O)c3ccc(Cl)cc3)cccc12)c1ccc(Cl)cc1`, the growth was 94.7% in experiment [1]; 96.3% in [2]; 71.1% in experiment [3]; 97.3% in experiment [4]; 100% in [5]; 94.7% in experiment [6]. The growth is 91.4% in experiment [7], 70.8% in experiment [8] and 90% in experiment [9].

For the compound `Cn1cnc2nc[nH]c2c1=S`, the growth in [1] is 89.6%; in experiment [2], 101%; in experiment [3] it was 105%; in [4], 94.8%; in experiment [5] it was 108%; in [6] it was 105%. The growth was 113% in experiment [7], 102% in [8] and 101% in experiment [9].

Take `Cn1c2ccccc2c2ccccc21`: the growth was 87.6% in experiment [1]; 94.3% in experiment [2]; 98.3% in experiment [3]; 107% in [4]; 105% in [5]; 102% in experiment [6]. Also, the values for the growth in experiment [7], in experiment [10] and in [9] were 102%, 107% and 101%, respectively.

With `CCCCCCCCCC[N+](C)(C)C`, the growth in experiment [1] is 20.2%; in experiment [2], 1.86% (active); in experiment [3] it was 18.3%; in experiment [4] it was 9.16% (active); in experiment [5] it was 23%; in [6], 56.2%. The growth is -37.8% (active) in experiment [7], 26.5% in [8] and 94.4% in [9].

For `CC(O)CN(CCO)CCN(CCO)CC(C)O` (stereo not given), the growth in [1] was 89.2%; in experiment [2], 102%; in experiment [3], 106%; in experiment [4] it was 99.7%; in experiment [5], 109%; in [6] it was 114%. The growth in experiment [7] was 115%; in experiment [8], 108%; in experiment [9], 112%.

In the case of `CC(=O)c1ccc2c(c1)c1ccccc1n2C`, the growth in [1] is 77.9%; in [2], 93.2%; in experiment [3], 95.4%; in [4] it was 108%; in [5], 115%; in [6], 96.5%. The values for the growth in [7], in experiment [10] and in [9] were 87.6%, 108% and 91.2%, respectively.

Turning to `C[C@@H](c1ccc2c(c1)[nH]c1ccc(Cl)cc12)c1nc2ccccc2[nH]1`, the growth in experiment [1] is 74.3%; in [2], 81.3%; in [3] it was 93%; in experiment [4], 112%; in experiment [5], 94%; in experiment [6], 105%. For the same compound, the growth is 80.6% in experiment [7], 105% in experiment [8] and 91% in experiment [9].

For `O=C(Nn1cnc2ccccc21)N1CCCC1`, the growth in [1] was 76.5%; in [2] it was 150%; in [3] it was 106%; in experiment [4], 95.7%; in experiment [5], 118%; in experiment [6] it was 104%. For the same compound, the figures for the growth in [7], in experiment [8] and in experiment [9] were 39.4%, 104% and 119%, respectively.

Turning to `CCCCCCCCCCCCCCCCCCOP(=O)(O)O`, the growth in [1] was 103%; in experiment [2] it was 100%; in experiment [3] it was 97.5%; in experiment [4], 103%; in [5] it was 117%; in experiment [6], 109%. The growth in experiment [7] is 110%; in experiment [10] it was 113%; in [9], 108%.

Regarding `O=C(Oc1ccccc1)c1ccccc1Cl`, the growth is 104% in experiment [1]; 62.9% in [2]; 104% in experiment [3]; 90.7% in experiment [4]; 108% in experiment [5]; 101% in experiment [6]. The results for the growth in experiment [7], in [10] and in experiment [9] were 109%, 97.3% and 104%, respectively.

Turning to `Clc1ccc(N/N=C(\c2ccccc2)c2ccccn2)nc1`, the growth in experiment [1] is 1.95% (active); in [2], 4.95% (active); in experiment [3], 11.3%; in [4], 36.2%; in experiment [5], 30.7%; in experiment [6], 12.5%. The growth is 12.7% in experiment [7], 34.1% in experiment [8] and -12.9% (active) in experiment [9].

On to `O=C1C(Cl)=C(Nc2ccc(Nc3ccccc3)c(NC3=C(Cl)C(=O)c4ccccc4C3=O)c2)C(=O)c2ccccc21`, for which the growth is 44.6% in [1]; 27.4% in experiment [2]; 71.5% in experiment [3]; 141% in [4]; 54.8% in experiment [5]; 80.5% in [6]. The growth in experiment [7] is 68.6%; in experiment [9] it was 86.4%.

As to `O=C(O)COc1ccc([N+](=O)[O-])cc1Cl`, the growth in experiment [1] was 97.6%; in experiment [2] it was 94.2%; in [3], 110%; in experiment [4], 102%; in [5], 106%; in experiment [6], 98.7%. For the same compound, the growth is 100% in experiment [7], 123% in [10] and 107% in experiment [9].

As to `O=C(Nc1cccc2[nH]c(C(F)(F)F)nc12)c1ccc(F)cc1`, the growth is 76.3% in experiment [1]; 30.4% in [2]; 90.1% in experiment [3]; 99.6% in [4]; 80.3% in experiment [5]; 98.8% in experiment [6]. Besides, the values for the growth in experiment [7], in experiment [8] and in experiment [9] were 85.8%, 77.3% and 92.1%, respectively.

Take `COC(=O)/C=C/c1cc(O)c2oc(-c3ccc(O)c(O)c3)c(C(=O)OC)c2c1`: the growth is 22% in experiment [1]; -16.8% (active) in experiment [2]; 18.5% in [3]; 43.6% in experiment [4]; 42.8% in [5]; 32.4% in experiment [7]. Moreover, the growth was 11.7% in experiment [10], 18.3% in [8] and -3.33% (active) in [9].

As to `COC(=O)C(N)CC(C)C` (stereo not given), the growth in experiment [1] is 86.4%; in [2] it was 99.2%; in experiment [3], 101%; in experiment [4] it was 108%; in experiment [5], 111%; in experiment [6], 111%. For the same compound, the growth in experiment [10] is 109%; in experiment [8], 111%; in [9], 106%.

The values are drawn from PubChem BioAssay (NCI).
